# Sampled rows, rich in hits. Any-hit rate of the full collection: about 2.4%.
# Cruzain inh noDet: inhibitors of Trypanosoma cruzi cruzain without detergent; purified cruzain, Z-FR-AMC fluorescence, no detergent; P25779; actives 2.3% (n = 200,000); Potency, µM, for inactives: max response, negative = inhibition, most hits filed as inhibitors; AID 1476;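 further: plate controls were enzyme without inhibitor for no effect and buffer without enzyme for full effect; nearly all actives have a fitted effect of over 40% in size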
# Target sequence (P25779 123-467 limits assumed): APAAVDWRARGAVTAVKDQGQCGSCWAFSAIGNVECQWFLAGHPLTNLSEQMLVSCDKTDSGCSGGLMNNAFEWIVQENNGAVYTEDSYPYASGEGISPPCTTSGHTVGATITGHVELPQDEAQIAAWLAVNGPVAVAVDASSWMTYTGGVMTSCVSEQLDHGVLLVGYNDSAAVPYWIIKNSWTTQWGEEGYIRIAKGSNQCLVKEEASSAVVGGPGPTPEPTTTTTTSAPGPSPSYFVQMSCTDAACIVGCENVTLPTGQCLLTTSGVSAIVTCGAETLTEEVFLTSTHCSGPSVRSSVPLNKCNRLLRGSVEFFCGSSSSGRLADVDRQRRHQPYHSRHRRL
#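 Detergent-free condition (0.00005% Triton X-100) in acetate buffer pH 5.5 with DTT. 1.5 nM enzyme and compound were pre-mixed 15 min, then 2 uM Z-FR-AMC substrate added; reaction progress from fluorescence change between first and third reads (60 s).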
# Cruzain inh Det: inhibitors of Trypanosoma cruzi cruzain with detergent | P25779 | purified cruzain, Z-FR-AMC fluorescence, 0.01% Triton | Potency, µM, for the others: max response, negative = inhibition, hits mostly inhibitors | actives 0.43% (n = 200,000) | AID 1478;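 further: plate controls were neutral wells for no effect and buffer without enzyme for full effect; nearly all actives have a fitted effect of over 40% in size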
#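 Read-out: AMC fluorescence (360 nm excitation, 450 nm emission), four reads over 2 min, first-to-third difference used. Conditions: cruzain 1.5 nM, Z-FR-AMC 2 uM, pH 5.5 acetate, 5 mM DTT, 0.01% Triton X-100.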
# Active calls of the source: *; ? = inconclusive; ! = not active in a repeat. The call rests on the fitted dose curve; in most records, active means well fitted curve in the direction sought with a large enough effect; inconclusive means small, poorly fitted or top-dose-only effect, or another doubt; inactive means no such curve, though single readings can be large; an effect the other way counts as inactive or inconclusive. Potency means the concentration at half of the fitted maximal effect.
SMILES,Cruzain inh noDet,Cruzain inh Det
CCOc1ccccc1N1CSC2=C(C#N)C(c3c(OC)ccc4ccccc34)CC(=O)N2C1 (configuration not stated),15.8µM*,-8.1%
Cc1cc(N2CCC(C)CC2)nc2ccc(NC(=O)CCC(=O)N3CCN(c4cccc(C(F)(F)F)c4)CC3)cc12,?,12.6µM*
CCOc1ccc2oc(=O)cc(CN3CCN(C(=O)c4cccc(F)c4)CC3)c2c1,-0.7%,-3.1%
CC1CCCc2sc3nc(SCC(=O)c4ccc(Br)cc4)nc(N)c3c21 (configuration not stated),10µM*,-3.2%
COc1cc2nc(Nc3cccc(F)c3)nc(N)c2cc1OC,-4.1%,-28.4%
O=C(CCN1CCCCC1)c1csc2ccccc12,2.51µM*,-22.8%
CN(CCOc1ccc(-c2ccn(S(=O)(=O)c3cccc4ccccc34)n2)cc1)c1ccccn1,25.1µM*,-0.7%
O=C(NCCc1ccccc1)c1cc(-c2ccccc2)nc2n[nH]c(-c3ccccc3)c12,?,-4.9%
COc1ccc(-n2c(=O)c(-c3ccc(F)cc3)nc3cnc(N4CCOCC4)nc32)cc1,-2.9%,1.4%
O=C(/C=C/c1ccc(N2CCCCC2)c([N+](=O)[O-])c1)c1ccc(S(=O)(=O)N2CCCC2)cc1,31.6µM*,-5.5%
COc1ccc(C2CC(c3ccccc3)=NN2C(=O)COC(=O)C2CC2)cc1 (configuration not stated),-0.2%,-7.6%
Cc1ccc(CNC(=O)c2cc3c(s2)-c2c(C)cccc2OC3)cc1,?,-28.7%
Cc1cccc(C2=NN(c3ccc(Br)cc3)[C@@H](C(=O)N3CCOC3=O)[C@@H]2c2ccc([N+](=O)[O-])cc2)c1,6.31µM*,1.3%
CN(Cc1ccc(F)cc1)S(=O)(=O)c1nnc(NC(=O)c2ccccc2)s1,?,-1.2%
COc1ccc(CNc2ccccc2)cc1Br,-9.1%,-5.9%
CCOc1ccc(-c2cn3c(n2)sc2cc(C(=O)NCCCN4CCCCCC4)ccc23)cc1,2.8%,-1.8%
Cc1ccccc1C(=O)Nc1nc2c(s1)CC(C(C)(C)C)CC2 (configuration not stated),17.6%,-1.0%
COc1ccc2nc(NC(=O)c3ccc(S(=O)(=O)N4CCC(C)CC4)cc3)sc2c1,-12.6%,2.3%
COc1ccc(Cn2c(=O)n(-c3ccc(F)c(Cl)c3)c(=O)c3c2c2cc(OC)ccc2n3C)cc1,6.6%,-0.5%
CCOC(=O)c1sc(Nc2nc3ccc(OC)cc3s2)cc1C,?,-4.0%
CCCCC(=O)Nc1cccc(OCc2cc(=O)n3ccccc3n2)c1,10.9%,4.9%
CCC(C)c1ccc(OCC(=O)Nc2ccc3[nH]c(=O)[nH]c3c2)cc1 (configuration not stated),25.1µM*,-1.7%
Cc1nc(C)c(CCNC(=O)c2ccc(C(F)(F)F)cc2)s1,1.3%,-12.9%
COc1ccc(C2C(=O)N(C3CCCCCC3)CC(=O)N2Cc2ccccc2)cc1 (configuration not stated),-14.9%,2.1%
CCOc1ccccc1NC(=O)CSC1=C(C#N)C(c2ccco2)C(C(=O)Nc2nc3ccccc3s2)=C(C)N1 (configuration not stated),7.94µM*,-8.6%
SMILES,Cruzain inh noDet,Cruzain inh Det
Cc1ccccc1OCCn1nc(C(=O)O)c2ccccc2c1=O,16.0%,-4.8%
CCOC(=O)C(Cc1ccccc1)C(=O)Nc1ccc(NC(=O)C(Cc2ccccc2)C(=O)OCC)cc1 (configuration not stated),7.94µM*,-2.0%
CSCCC(NC(=O)OC(C)(C)C)C(=O)NC(CC(C)C)C(N)=O (configuration not stated),-2.4%,-0.7%
COc1ccc2c(c1)c1c(c(=O)n(Cc3ccccc3)c(=O)n1Cc1ccccc1)n2C,-0.5%,0.1%
CCOC(=O)c1sc(NC(=O)c2cc(-c3ccccc3C)nc3ccccc23)c(C#N)c1C,10µM*,-0.9%
CC(=O)C1=C(C)NC(SCC(=O)c2cc(Cl)ccc2Cl)=C(C#N)C1c1ccco1 (configuration not stated),25.1µM*,-17.9%
O=C(CNc1cccc(Cl)c1)c1ccc(Cl)cc1,31.6µM*,6.6%
CCOC(=O)c1ccc(NC(=O)Cc2noc3ccc(C)cc23)cc1,5.6%,-0.7%
O=[N+]([O-])c1cc(S(=O)(=O)c2ccc(N3CCCCC3)c([N+](=O)[O-])c2)ccc1N1CCCCC1,7.94µM*,-7.9%
COCCN1CN=C(Nc2nc3ccccc3o2)NC1,-1.5%,7.8%
CC(C)(C)NC(=O)C(Cc1ccccc1)NS(=O)(=O)c1cccc2nsnc12 (configuration not stated),4.1%,1.6%
Cc1ccc2c(c1)C(=O)C1(O)CCN(c3ccccc3)C1=N2 (configuration not stated),2.6%,-1.0%
COCCN1CN=C(Nc2nc3ccccc3s2)NC1,15.8µM*,?
COc1ccccc1CCNC(=O)C(=O)NCC(c1cccs1)S(=O)(=O)c1ccc(F)cc1 (configuration not stated),-5.7%,-2.2%
CCOC(=O)c1ccccc1NC(=O)CCc1nc(-c2ccc(C)cc2)no1,5.0%,-5.3%
O=C1C(NS(=O)(=O)c2cccs2)=C(N2CCN(c3cccc(Cl)c3)CC2)C(=O)c2ccccc21,12.6µM*,-1.7%
Cc1ccc(Cl)cc1-n1c(=O)c2sc3ccccc3c2n(Cc2ccccc2)c1=O,1.2%,-0.7%
CCOC(=O)c1c(NC(=O)C2CCN(S(=O)(=O)c3cccs3)CC2)sc(C)c1C,-18.4%,-3.9%
CC(=O)NC(=S)Nc1ccc(-c2nc3ccc(C)cc3s2)cc1,6.31µM*,-0.6%
COc1cc(CCNC(=O)c2ccc3c(c2)c(C)c(C)n3Cc2cccc(C)c2)cc(OC)c1OC,-7.6%,-1.0%
CCc1ccc2nc3sc(C(=O)N4CCc5ccccc54)c(N)c3cc2c1,25.1µM*,-3.0%
CN1CCc2nc(NC(=O)c3cccc(S(=O)(=O)N4CCc5ccccc54)c3)sc2C1,15.8µM*,-4.9%
Cc1ccc(/C=C(\NC(=O)c2ccccc2)C(=O)OCc2ccccc2)cc1,?,7.94µM*
COc1cc(NC(=O)Cn2c(=O)ccc3cc(S(=O)(=O)N4CCCC4)ccc32)cc(OC)c1,8.2%,-5.3%
CCS(=O)(=O)n1nc(-c2ccc(C)cc2)nc1N,-1.3%,-2.3%
SMILES,Cruzain inh noDet,Cruzain inh Det
Cc1ccc(C2CC(c3cccs3)=NN2C(=O)c2ccc(Br)o2)cc1 (configuration not stated),7.94µM*,-9.4%
C[C@H](NC(=O)OC(C)(C)C)c1nnc(SCc2c(F)cccc2Cl)o1,-5.1%,-2.2%
Cc1ccc2nc(-c3ccc(NC(=O)COc4ccccc4)cc3)sc2c1,?,0.1%
Cn1c(SCC(=O)Nc2ccc3c(c2)oc2ccccc23)nnc1-c1ccccc1,12.6µM*,-0.5%
CCOc1ccc(-c2c(C)nn3c(C)c(C(=O)NCCc4ccc(C)cc4)cnc23)cc1OCC,-1.5%,-2.1%
O=C1NC(=O)/C(=C\c2ccccc2Oc2ccc(F)c(F)c2)S1,25.1µM*,-7.3%
O=C(CSc1nnc(-c2c[nH]c3ccccc23)o1)N1CCCCC1,0.4%,-2.2%
Cc1ccc(CNC(=O)c2ccccc2NC(=O)c2nsc3ccccc23)cc1,-12.3%,4.0%
COc1ccccc1NC(=O)CN(C)S(=O)(=O)c1ccc2c(c1)c(=O)n(C)c(=O)n2C,-0.6%,1.7%
O=C(Cc1ccc(F)cc1)Nc1cccc(-c2nc3cccnc3s2)c1,-0.1%,-4.0%
CCC(=O)CC(c1ccccc1)c1c(O)c2ccccc2sc1=O (configuration not stated),-9.9%,-13.9%
CCNc1nc(NOC)nc(OCC#N)n1,-3.2%,-0.6%
Cc1ccc(Cl)cc1N1CCN(C(=O)c2cc(S(=O)(=O)N3CCCCC3)cn2C)CC1,-10.2%,0.3%
O/N=C/c1c[nH]c2ccccc12,-9.3%,-2.0%
CC(C)N(C(=O)CSc1cn(CC(=O)N2CCCCCC2)c2ccccc12)C(C)C,1.0%,-4.6%
Cc1cc2c(C(C)C)c(O)c(O)c(C=O)c2c(O)c1-c1c(C)cc2c(C(C)C)c(O)c(O)c(C=O)c2c1O,?,25.1µM*!
CCOC(=O)CSc1nnc([C@H](Cc2ccccc2)NC(=O)OC(C)(C)C)o1,-9.9%,-3.8%

# High-throughput results deposited in PubChem BioAssay by National Center for Advancing Translational Sciences (NCATS).
